Test results published in PubChem BioAssay (NCI).
The panel holds about 83,000 compounds, 20% with a hit somewhere; the sample as a whole holds those more often.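 Values shown are percent growth following 48 h exposure of cells in 96-well plates to a single concentration of compound; below 10 was considered active.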 Values without a mark were called inactive. The source made the active and inactive calls.

Key:
Assay in all cases: NCI-60 one-dose screen, 48 h (100 = growth as untreated, 0 = no growth, -100 = all killed)
NCI-H322M lung = conditions: 10 µM
HOP-62 NSCLC = conditions: 10 µM
NCI-H460 lung = conditions: 10 µM
NCI-H522 lung = conditions: 10 µM
A549/ATCC NSCLC = conditions: 10 µM
DU-145 prostate = conditions: 10 µM
MALME-3M melanoma = conditions: 10 µM
SF-268 CNS = conditions: 10 µM
SF-295 CNS = conditions: 10 µM
SF-539 CNS = conditions: 10 µM
UACC-257 melanoma = conditions: 10 µM
M14 melanoma = conditions: 10 µM
HCT-15 colon = conditions: 10 µM
HT29 colon = conditions: 10 µM
SNB-75 CNS = conditions: 10 µM
PC-3 prostate = conditions: 10 µM
SK-MEL-5 melanoma = conditions: 10 µM
UACC-62 melanoma = conditions: 10 µM
SK-MEL-2 melanoma = conditions: 10 µM
HL-60(TB) leukemia = conditions: 10 µM unless noted

Structure (SMILES)	growth (NCI-H322M lung)	growth (HOP-62 NSCLC)	growth (NCI-H460 lung)	growth (NCI-H522 lung)	growth (A549/ATCC NSCLC)	growth (DU-145 prostate)	growth (MALME-3M melanoma)	growth (SF-268 CNS)	growth (SF-295 CNS)	growth (SF-539 CNS)	growth (UACC-257 melanoma)	growth (M14 melanoma)	growth (HCT-15 colon)	growth (HT29 colon)	growth (SNB-75 CNS)	growth (PC-3 prostate)	growth (SK-MEL-5 melanoma)	growth (UACC-62 melanoma)	growth (SK-MEL-2 melanoma)	growth (HL-60(TB) leukemia)
CC[C@]12C=CCN3CC[C@@]4(c5ccc(OC)cc5N(C)[C@H]4[C@@](O)(C(=O)OC)[C@@H]1OC(=O)CCC[P+](c1ccc(F)cc1)(c1ccc(F)cc1)c1ccc(F)cc1)[C@@H]32	65.2%	64%	30.9%	-17.7% (active)	54.5%	47.7%	-32.6% (active)	42.3%	85%	24.2%	-34.3% (active)	21.5%	99.6%	15.7%	39.9%	16.7%	-38.3% (active)	-59.5% (active)	-46.9% (active)	-22.9% (active)
CCOP(=O)(OCC)C(NC(C)=O)C(=O)SCCN (stereo not given)	102%	107%	121%	98.7%	107%	122%	105%	125%	93.2%	97.5%	96.2%	106%	102%	113%	99.1%	116%	99.1%	95.8%	112%	99.2%
O=C(/C=C/c1ccccc1Cl)c1nc2ccccc2n1Cc1ccc(F)cc1	-42.1% (active)	-77.5% (active)	-54.6% (active)	-81.2% (active)	-44.3% (active)	-34.8% (active)	-80% (active)	-2.61% (active)	-86.8% (active)	-94.4% (active)	-61.1% (active)	-79.4% (active)	-83.1% (active)	-85.6% (active)	6.88% (active)	-57.3% (active)	-86.5% (active)	-93.2% (active)	-68.5% (active)	-38.4% (active)
